These results are taken from ChEMBL document CHEMBL1157539, “Thousands of chemical starting points for antimalarial lead identification” (Nature, 2010).

As a reminder, the Inhibition is the percentage by which the read-out fell short of the control.

The test system of the first test is Plasmodium falciparum. Nature of the test: GSK_TCMDC: Inhibition of Plasmodium falciparum 3D7 in whole red blood cells, using parasite LDH activity as an index of growth. Test compounds present at 2uM. In kind it is functional.
Turning to `O=C(Nc1ccc2oc(-c3ccc(Br)cc3)nc2c1)c1ccc([N+](=O)[O-])o1`, the Inhibition is reported as 92%.

Compound `CS(=O)(=O)Nc1ccc(-c2ccc3ccnc(N)c3c2)cc1.O=C(O)C(F)(F)F` displayed an Inhibition of 85%.

Compound `COc1cccc2c(NCCNc3ccnc4c(OC)cccc34)ccnc12.Cl` returned an Inhibition of 93%.

In turn, `COc1ccccc1CCNc1nc(C)cc(NCCC(=O)NCCOc2ccccc2)n1.O=C(O)C(F)(F)F` came in with an Inhibition of 85%.

The next test concerns Plasmodium falciparum. Nature of the test: GSK_TCMDC: Inhibition of Plasmodium falciparum Dd2 in whole red blood cells, using parasite LDH activity as an index of growth. Test compounds present at 2uM. The test is classed as functional.
Compound `O=C(/C=C/c1ccc(Cl)c(Cl)c1)NCCCCCN1CCC(c2c[nH]c3cc(O)ccc23)CC1` came in with an Inhibition of 2%.

On to `Cl.N=C(N)c1cccc(OCCCOc2cccc(NC(=O)Nc3ccc([N+](=O)[O-])cc3)c2)c1`, for which the Inhibition is 22%.

Compound `O=C(Nc1ccccc1N1CCOCC1)c1ncoc1-c1ccccc1C(F)(F)F` had an Inhibition of 60%.

In the case of `CCC(O)(C#Cc1c(C)nc(N)nc1N)CC`, the Inhibition is recorded as 0%.

Take `O=C(/C=C/c1ccc(Cl)c(Cl)c1)NCCCCCN1CCCC(C(=O)Nc2cccc(Cl)c2)C1` (centres undefined): the Inhibition amounted to 2%.

As to `CN1CCN(c2ccnc3cc4c(cc23)N(Cc2ccccc2)CC4)CC1`, the Inhibition came out at 27%.

Regarding `O=C(O)C(F)(F)F.O=S(=O)(NCCN1CCCC1)c1cccc(-c2ccc(CNCc3ccsc3)cc2)c1`, the Inhibition worked out at 31%.

The compound `CCc1ccc(NC(=O)c2ccc(CN3CCCN(Cc4cccs4)CC3)cc2)cc1.O=C(O)C(F)(F)F` returned an Inhibition of 0%.

With `O=C(NCCCCCN1CCCN(C(=O)Nc2ccc(F)c(C(F)(F)F)c2)CC1)C1CC1c1ccc(Cl)c(Cl)c1` (centres undefined), the Inhibition is on record as 1%.

In turn, `Cc1nc(-c2cccc(C(=O)Nc3cnc4ccccc4c3)c2)no1.O=C(O)C(F)(F)F` returned an Inhibition of 12%.

With `Cc1ccc(CNC(=O)c2cnc(N3CCN(c4ccncc4)CC3)c(Cl)c2)cc1.O=C(O)C(F)(F)F`, the Inhibition was 6%.

The compound `Cn1cncc1C(=O)Nc1cccc(-c2ccc(-c3nc4ccccc4[nH]3)s2)c1` came in with an Inhibition of 25%.

In turn, `N#Cc1nc2ccc(OCCN(Cc3ccccc3C(F)(F)F)c3ccc(C#N)c(C(F)(F)F)c3)cc2s1` registered an Inhibition of 47%.

In turn, `CCNc1cc(C(=O)N[C@@H](Cc2ccccc2)[C@H](O)CNC(C)(C)CSCC(C)C)cc(N2CCCC2=O)c1` registered an Inhibition of 97%.

For the compound `CNc1ccc(CNCc2cccc(-c3ccc(-c4nc5cccc(C)c5[nH]4)s3)c2)cc1.O=C(O)C(F)(F)F`, the Inhibition worked out at 88%.

On to `Cc1cccc2nc(-c3cccc(-c4cccc(CN5CCC(CO)CC5)c4)c3)[nH]c12.O=C(O)C(F)(F)F`, for which the Inhibition was determined as 90%.

Regarding `CCC[C@@H]([C@@H](CC1CCCCC1)C(=O)N[C@@H](CCCCNS(C)(=O)=O)C(=O)Nc1nccs1)N(O)C=O`, the Inhibition was 74%.

In turn, `Clc1ccc(-c2nc3cc(-c4ccc5nc(-c6ccc(Cl)cc6)[nH]c5c4)ccc3[nH]2)cc1` returned an Inhibition of 99%.

`O=C(NC1CCCc2ccccc21)C1CCCN(C(=O)c2ccc(O)c(-c3ccc(Cl)c(Cl)c3)c2)C1` (centres undefined) gave an Inhibition of 54%.

As to `O=C(Nc1cccc(-c2nn3ccccc3c2-c2ccnc(Nc3ccc(-c4cc[nH]n4)cc3)n2)c1)c1c(F)cccc1F`, the Inhibition was 98%.

In turn, `CS(=O)(=O)CCNCc1cc(-c2cc3ncnc(Nc4ccc(OCc5cccc(F)c5)c(Cl)c4)c3s2)cs1` had an Inhibition of 48%.

`OC(CNCc1ccccc1OCc1ccccc1)c1cccc(Cl)c1` (centres undefined) had an Inhibition of 100%.

With `COc1ccc(-c2cnc3ccc(NCc4ccc(S(N)(=O)=O)cc4)nn23)cc1`, the Inhibition is recorded as 99%.

In the case of `CN(C)c1ccc(CN2CCC(CNC(=O)c3cc(-c4cccc(C(F)(F)F)c4)cs3)C2)cc1.O=C(O)C(F)(F)F` (centres undefined), the Inhibition came out at 34%.

The compound `CN1CCCN(Cc2ccc(-c3ccc(NC(=O)c4cccc(Cl)c4)cc3)cc2)CC1.O=C(O)C(F)(F)F` had an Inhibition of 64%.

As to `Cc1noc(C)c1-c1cccc(CNCc2ccc(-c3cccc(-c4nc5cc(C(F)(F)F)ccc5[nH]4)c3)cc2)c1.O=C(O)C(F)(F)F`, the Inhibition turned out to be 97%.

On to `COc1cc(C=NNc2cc(C)nc3c(OC)cccc23)cc(OC)c1OC`, for which the Inhibition is recorded as 49%.

In turn, `COc1ccc(CCNCCCCCCNCCc2ccccc2Cl)cc1OC.Cl` came in with an Inhibition of 3%.

`N#Cc1ccc(N/C(=N\c2cccc(Cl)c2Cl)NC2Cc3ccccc3C2)c(O)c1` returned an Inhibition of 77%.

`COc1cc(NC(=O)N2CCOC(CCN3CCC(c4ccccc4)CC3)(c3ccc(Cl)c(Cl)c3)C2)cc(OC)c1` (centres undefined): the Inhibition turned out to be 73%.

In turn, `CCC(C)c1ccc(NC(=O)Nc2ccnc3ccccc23)cc1.Cl` (centres undefined) had an Inhibition of 42%.

As to `N=C(N)c1ccc(NCc2cccc(C(=O)O)c2)cc1.O=C(O)C(F)(F)F`, the Inhibition was found to be 79%.

Take `Fc1ccc2[nH]c(-c3cccc(-c4cccc(CNCC5CCCO5)c4)c3)nc2c1.O=C(O)C(F)(F)F` (centres undefined): the Inhibition was found to be 94%.

Consider `CN(C)c1cc(C(=O)N[C@@H](Cc2ccccc2)[C@H](O)CNC2CCCCC2)cc2[nH]ccc12.O=CO`, for which the Inhibition is 97%.

`O=C(/C=C/c1ccc(Cl)cc1)NCCCCCN1CCC(C(=O)Nc2ccc(Cl)c(Cl)c2)CC1`: the Inhibition worked out at 0%.

`CCc1c(C)c2ccc3c(c2oc1=O)CN(CCc1ccc(F)cc1)CO3` returned an Inhibition of 85%.

Compound `O=C(Nc1ccc2oc(-c3ccc(Br)cc3)nc2c1)c1ccc([N+](=O)[O-])o1` displayed an Inhibition of 21%.

In the case of `CS(=O)(=O)Nc1ccc(-c2ccc3ccnc(N)c3c2)cc1.O=C(O)C(F)(F)F`, the Inhibition is reported as 75%.

Compound `COc1cccc2c(NCCNc3ccnc4c(OC)cccc34)ccnc12.Cl` gave an Inhibition of 86%.

The compound `COc1ccccc1CCNc1nc(C)cc(NCCC(=O)NCCOc2ccccc2)n1.O=C(O)C(F)(F)F` showed an Inhibition of 14%.
